About 7,900 targets were measured; listed, in parts, are those with a hit and a random draw of the rest. About 0.6% of all pairs of compound and target were hits. Values without a mark were called inactive.
Assays:
Experiment in all cases: log2 fold change, soluble protein after heating vs DMSO (PISA); higher = thermal stabilisation; K562 cells, 10 uM, 30 min; active = over 0.2 and 3.5 SD of the protein, either way, in both replicates (recomputed)
[1] = compound: COC1=CC=C(C=C1)CN2C=CC3=C2C=C(C=C3)C(=O)NO
Outline: (§1)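 Thermal stability values are relative to control samples and come from duplicates. They are expressed as log2 fold changes. For measurement, K562 cells (2×10^6 cells/mL) received 10 μM compound for 30 min, and aliquots were heated for 3 min over 48°C-58°C, pooled, and extracted at 4°C in PBS with 0.5% NP-40. Soluble protein, the supernatant after 21,000xg for 90 min, was quantified by TMTpro 16plex LC-MS/MS with equalised channel sums.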

filanesib = compound: CON(C)C(=O)N1N=C(c2cc(F)ccc2F)S[C@@]1(CCCN)c1ccccc1 [filanesib]
Outline: as §1

zotarolimus = compound: CO[C@H]1C[C@@H]2CC[C@@H](C)[C@@](O)(O2)C(=O)C(=O)N2CCCC[C@H]2C(=O)O[C@H]([C@H](C)C[C@@H]2CC[C@H](n3cnnn3)[C@H](OC)C2)CC(=O)[C@H](C)/C=C(\C)[C@@H](O)[C@@H](OC)C(=O)[C@H](C)C[C@H](C)/C=C/C=C/C=C/1C [zotarolimus]
Outline: as §1

idasanutlin = compound: COc1cc(C(=O)O)ccc1NC(=O)[C@@H]1N[C@@H](CC(C)(C)C)[C@](C#N)(c2ccc(Cl)cc2F)[C@H]1c1cccc(Cl)c1F [idasanutlin]
Outline: as §1

alisertib = compound: COc1cc(Nc2ncc3c(n2)-c2ccc(Cl)cc2C(c2c(F)cccc2OC)=NC3)ccc1C(=O)O [alisertib]
Outline: as §1

[2] = compound: COc1cc2nc(-c3cc(F)ccc3O)nc(N[C@@H]3CNC[C@H]3C(C)(C)O)c2cc1OC
Outline: as §1

gefitinib = compound: COc1cc2ncnc(Nc3ccc(F)c(Cl)c3)c2cc1OCCCN1CCOCC1 [gefitinib]
Outline: as §1

[3] = compound: COc1cccc2cc(-c3nc([C@H]4CC[C@H](C(=O)O)CC4)n4ncnc(N)c34)[nH]c12
Outline: as §1

lapatinib = compound: CS(=O)(=O)CCNCc1ccc(-c2ccc3ncnc(Nc4ccc(OCc5cccc(F)c5)c(Cl)c4)c3c2)o1 [lapatinib]
Outline: as §1

pictilisib = compound: CS(=O)(=O)N1CCN(Cc2cc3nc(-c4cccc5[nH]ncc45)nc(N4CCOCC4)c3s2)CC1 [pictilisib]
Outline: as §1

[4] = compound: CS(=O)(=O)c1ccc(-c2cnc(N)c(C(=O)Nc3ccccc3)n2)cc1
Outline: as §1

crizotinib = compound: C[C@@H](Oc1cc(-c2cnn(C3CCNCC3)c2)cnc1N)c1c(Cl)ccc(F)c1Cl [crizotinib]
Outline: as §1

[5] = compound: C[C@@H]1COCCN1C2=NC(=NC(=C2)C3(CC3)S(=O)(=O)C)C4=C5C=CNC5=CC=C4
Outline: as §1

[6] = compound: C[C@H](C1=CC=C(C=C1)C(=O)NC2=C3C=CNC3=NC=C2)N
Outline: as §1

duvelisib = compound: C[C@H](Nc1ncnc2nc[nH]c12)c1cc2cccc(Cl)c2c(=O)n1-c1ccccc1 [duvelisib]
Outline: as §1

gandotinib = compound: Cc1cc(Nc2cc(CN3CCOCC3)c3nc(C)c(Cc4ccc(Cl)cc4F)n3n2)n[nH]1 [gandotinib]
Outline: as §1

tozasertib = compound: Cc1cc(Nc2cc(N3CCN(C)CC3)nc(Sc3ccc(NC(=O)C4CC4)cc3)n2)n[nH]1 [tozasertib]
Outline: as §1

[7] = compound: Cc1cc(SCc2sc(-c3ccc(C(F)(F)F)cc3)nc2C)ccc1OCC(=O)O
Outline: as §1

doramapimod = compound: Cc1ccc(-n2nc(C(C)(C)C)cc2NC(=O)Nc2ccc(OCCN3CCOCC3)c3ccccc23)cc1 [doramapimod]
Outline: as §1

ispinesib = compound: Cc1ccc(C(=O)N(CCCN)[C@@H](c2nc3cc(Cl)ccc3c(=O)n2Cc2ccccc2)C(C)C)cc1 [ispinesib]
Outline: as §1

Chain of UniProt Q9UDW1 (Q9UDW1 whole entry, looked up): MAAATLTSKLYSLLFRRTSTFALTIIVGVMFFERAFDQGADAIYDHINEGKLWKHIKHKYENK
Chain of UniProt Q9Y5L0 (Q9Y5L0 whole entry, looked up): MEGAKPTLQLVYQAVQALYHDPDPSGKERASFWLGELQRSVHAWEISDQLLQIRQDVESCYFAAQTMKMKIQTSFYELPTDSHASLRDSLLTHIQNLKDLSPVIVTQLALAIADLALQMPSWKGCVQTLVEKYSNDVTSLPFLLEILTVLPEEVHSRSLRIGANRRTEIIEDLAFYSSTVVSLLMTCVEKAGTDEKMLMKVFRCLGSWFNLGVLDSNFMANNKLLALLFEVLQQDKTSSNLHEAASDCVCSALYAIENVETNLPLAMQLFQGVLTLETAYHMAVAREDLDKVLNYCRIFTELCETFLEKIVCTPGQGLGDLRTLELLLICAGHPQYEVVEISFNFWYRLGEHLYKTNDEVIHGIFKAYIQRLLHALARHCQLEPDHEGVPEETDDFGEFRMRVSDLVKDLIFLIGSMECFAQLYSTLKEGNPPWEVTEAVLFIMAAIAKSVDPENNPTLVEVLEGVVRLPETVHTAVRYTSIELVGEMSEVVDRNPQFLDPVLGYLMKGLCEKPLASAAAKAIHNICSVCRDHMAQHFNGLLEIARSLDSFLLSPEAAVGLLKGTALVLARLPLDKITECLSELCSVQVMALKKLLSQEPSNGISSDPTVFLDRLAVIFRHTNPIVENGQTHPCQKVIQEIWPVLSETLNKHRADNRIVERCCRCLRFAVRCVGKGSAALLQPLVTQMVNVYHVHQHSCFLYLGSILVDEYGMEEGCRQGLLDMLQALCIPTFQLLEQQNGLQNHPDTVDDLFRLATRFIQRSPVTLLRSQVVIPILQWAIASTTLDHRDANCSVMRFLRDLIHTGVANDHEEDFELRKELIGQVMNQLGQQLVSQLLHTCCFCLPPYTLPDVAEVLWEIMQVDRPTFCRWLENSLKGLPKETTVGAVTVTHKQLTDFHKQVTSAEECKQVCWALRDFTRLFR
Chain of UniProt Q9UL33 (Q9UL33 whole entry, looked up): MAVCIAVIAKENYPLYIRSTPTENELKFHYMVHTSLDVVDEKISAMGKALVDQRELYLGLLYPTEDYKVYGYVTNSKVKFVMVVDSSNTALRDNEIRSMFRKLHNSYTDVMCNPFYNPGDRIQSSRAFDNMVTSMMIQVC
Chain of UniProt O75674 (O75674 whole entry, looked up): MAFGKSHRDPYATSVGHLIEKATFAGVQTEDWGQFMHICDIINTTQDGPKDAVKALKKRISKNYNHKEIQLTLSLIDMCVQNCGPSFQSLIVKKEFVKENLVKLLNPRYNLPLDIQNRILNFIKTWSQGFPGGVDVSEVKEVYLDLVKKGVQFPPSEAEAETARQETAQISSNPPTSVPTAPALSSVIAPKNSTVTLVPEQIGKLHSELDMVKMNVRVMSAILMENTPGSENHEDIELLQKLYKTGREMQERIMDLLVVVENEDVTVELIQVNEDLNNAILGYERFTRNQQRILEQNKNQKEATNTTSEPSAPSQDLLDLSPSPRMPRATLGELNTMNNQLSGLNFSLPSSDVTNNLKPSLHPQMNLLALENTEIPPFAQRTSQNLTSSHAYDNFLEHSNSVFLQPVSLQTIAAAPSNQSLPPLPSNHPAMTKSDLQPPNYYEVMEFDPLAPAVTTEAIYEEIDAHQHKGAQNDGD
Chain of UniProt O00220 (O00220 whole entry, looked up): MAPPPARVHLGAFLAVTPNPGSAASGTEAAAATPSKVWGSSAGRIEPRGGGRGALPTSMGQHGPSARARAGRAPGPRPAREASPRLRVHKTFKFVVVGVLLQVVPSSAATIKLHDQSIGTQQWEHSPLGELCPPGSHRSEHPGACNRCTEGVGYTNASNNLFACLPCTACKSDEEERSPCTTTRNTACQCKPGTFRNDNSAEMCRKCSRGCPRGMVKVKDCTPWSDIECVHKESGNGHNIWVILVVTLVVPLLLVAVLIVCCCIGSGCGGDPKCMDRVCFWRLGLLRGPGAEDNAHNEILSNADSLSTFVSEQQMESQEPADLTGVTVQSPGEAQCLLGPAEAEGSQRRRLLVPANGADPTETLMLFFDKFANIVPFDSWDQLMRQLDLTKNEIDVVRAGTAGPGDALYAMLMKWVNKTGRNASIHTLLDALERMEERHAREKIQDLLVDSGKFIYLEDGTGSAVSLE
Chain of UniProt A0JNW5 (A0JNW5 whole entry, looked up): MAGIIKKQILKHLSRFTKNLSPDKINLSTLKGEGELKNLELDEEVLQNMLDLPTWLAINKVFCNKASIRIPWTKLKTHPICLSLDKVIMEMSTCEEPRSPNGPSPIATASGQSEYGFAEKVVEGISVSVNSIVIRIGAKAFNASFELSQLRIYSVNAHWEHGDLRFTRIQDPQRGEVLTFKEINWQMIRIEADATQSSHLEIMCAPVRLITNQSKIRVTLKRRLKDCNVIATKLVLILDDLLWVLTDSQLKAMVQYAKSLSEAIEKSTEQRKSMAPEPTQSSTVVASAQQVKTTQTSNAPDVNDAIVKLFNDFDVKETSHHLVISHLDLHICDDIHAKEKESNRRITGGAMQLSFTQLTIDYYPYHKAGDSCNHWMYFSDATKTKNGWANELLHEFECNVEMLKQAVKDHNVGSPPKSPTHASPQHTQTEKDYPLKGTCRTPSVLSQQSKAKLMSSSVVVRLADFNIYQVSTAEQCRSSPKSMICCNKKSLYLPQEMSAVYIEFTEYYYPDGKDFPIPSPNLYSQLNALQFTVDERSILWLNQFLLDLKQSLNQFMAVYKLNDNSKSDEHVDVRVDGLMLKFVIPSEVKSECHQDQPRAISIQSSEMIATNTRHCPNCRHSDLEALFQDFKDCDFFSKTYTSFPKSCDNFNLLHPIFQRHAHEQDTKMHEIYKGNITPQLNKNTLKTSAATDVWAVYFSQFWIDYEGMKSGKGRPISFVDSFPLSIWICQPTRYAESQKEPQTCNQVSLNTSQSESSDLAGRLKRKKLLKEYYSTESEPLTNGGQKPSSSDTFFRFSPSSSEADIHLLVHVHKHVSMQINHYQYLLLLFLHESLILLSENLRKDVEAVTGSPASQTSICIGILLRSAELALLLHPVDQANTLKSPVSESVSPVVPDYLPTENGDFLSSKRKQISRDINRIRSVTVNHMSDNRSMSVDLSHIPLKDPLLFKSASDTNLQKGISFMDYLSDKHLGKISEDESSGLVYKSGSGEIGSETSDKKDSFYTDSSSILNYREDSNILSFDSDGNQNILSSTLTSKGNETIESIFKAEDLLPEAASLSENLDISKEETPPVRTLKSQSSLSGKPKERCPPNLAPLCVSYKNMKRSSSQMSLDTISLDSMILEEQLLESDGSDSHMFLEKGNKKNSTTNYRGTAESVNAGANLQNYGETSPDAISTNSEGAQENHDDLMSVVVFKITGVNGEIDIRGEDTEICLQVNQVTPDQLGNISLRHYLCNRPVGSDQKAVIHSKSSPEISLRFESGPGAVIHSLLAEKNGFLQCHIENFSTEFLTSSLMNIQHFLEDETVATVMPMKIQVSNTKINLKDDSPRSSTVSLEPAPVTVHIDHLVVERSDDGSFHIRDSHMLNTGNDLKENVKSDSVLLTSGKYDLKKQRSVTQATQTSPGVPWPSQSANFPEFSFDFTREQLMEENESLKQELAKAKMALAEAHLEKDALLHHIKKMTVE
Chain of UniProt P49754 (P49754 whole entry, looked up): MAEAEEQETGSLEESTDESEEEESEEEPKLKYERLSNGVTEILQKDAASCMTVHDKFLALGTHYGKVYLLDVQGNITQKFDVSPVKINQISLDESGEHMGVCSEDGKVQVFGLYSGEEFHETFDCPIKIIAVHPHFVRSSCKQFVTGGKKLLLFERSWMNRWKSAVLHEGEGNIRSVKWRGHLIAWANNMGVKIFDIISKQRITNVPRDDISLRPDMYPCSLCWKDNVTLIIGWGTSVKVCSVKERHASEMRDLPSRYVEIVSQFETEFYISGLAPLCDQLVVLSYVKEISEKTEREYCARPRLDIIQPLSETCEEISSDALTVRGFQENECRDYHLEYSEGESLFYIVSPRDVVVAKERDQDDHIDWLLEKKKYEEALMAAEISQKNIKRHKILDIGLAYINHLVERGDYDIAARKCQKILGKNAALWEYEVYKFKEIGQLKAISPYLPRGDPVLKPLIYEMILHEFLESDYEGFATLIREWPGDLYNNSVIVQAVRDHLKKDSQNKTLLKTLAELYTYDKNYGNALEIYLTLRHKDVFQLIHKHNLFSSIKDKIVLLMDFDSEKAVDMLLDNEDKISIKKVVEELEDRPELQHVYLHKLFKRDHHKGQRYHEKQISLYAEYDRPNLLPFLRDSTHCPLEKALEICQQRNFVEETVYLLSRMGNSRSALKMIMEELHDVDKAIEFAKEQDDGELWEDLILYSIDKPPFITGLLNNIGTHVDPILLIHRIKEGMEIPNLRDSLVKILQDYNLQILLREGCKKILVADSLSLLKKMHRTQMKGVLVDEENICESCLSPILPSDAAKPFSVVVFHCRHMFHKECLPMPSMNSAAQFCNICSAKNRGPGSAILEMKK
Chain of UniProt Q99816 (Q99816 whole entry, looked up): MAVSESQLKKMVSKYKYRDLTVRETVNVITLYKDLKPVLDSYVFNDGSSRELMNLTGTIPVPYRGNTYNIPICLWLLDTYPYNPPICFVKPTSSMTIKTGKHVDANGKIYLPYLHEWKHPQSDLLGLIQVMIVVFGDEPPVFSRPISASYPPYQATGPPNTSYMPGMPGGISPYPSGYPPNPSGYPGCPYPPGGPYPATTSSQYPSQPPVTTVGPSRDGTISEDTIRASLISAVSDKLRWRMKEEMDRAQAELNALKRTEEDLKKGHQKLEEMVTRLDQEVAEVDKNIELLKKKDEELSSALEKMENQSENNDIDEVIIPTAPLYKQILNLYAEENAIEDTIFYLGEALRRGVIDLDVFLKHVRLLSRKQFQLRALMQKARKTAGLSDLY
Chain of UniProt P02585 (P02585 whole entry, looked up): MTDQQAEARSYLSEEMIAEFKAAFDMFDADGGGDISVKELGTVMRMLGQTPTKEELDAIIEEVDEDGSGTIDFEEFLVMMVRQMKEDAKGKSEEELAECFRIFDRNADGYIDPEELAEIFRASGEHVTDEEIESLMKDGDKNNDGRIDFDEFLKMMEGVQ

Target	log2 fold change [1]	log2 fold change (filanesib)	log2 fold change (zotarolimus)	log2 fold change (idasanutlin)	log2 fold change (alisertib)	log2 fold change [2]	log2 fold change (gefitinib)	log2 fold change [3]	log2 fold change (lapatinib)	log2 fold change (pictilisib)	log2 fold change [4]	log2 fold change (crizotinib)	log2 fold change [5]	log2 fold change [6]	log2 fold change (duvelisib)	log2 fold change (gandotinib)	log2 fold change (tozasertib)	log2 fold change [7]	log2 fold change (doramapimod)	log2 fold change (ispinesib)
WASH2P (UniProt Q6VEQ5)	0.007	-0.067	-0.029	-0.055	-0.027	0.067	0.001	-0.036	0.016	0.053	-0.002	-0.321 (active)	-0.017	0.021	-0.02	-0.03	-0.071	-0.038	0.041	-0.358 (active)
TXNL1 (UniProt O43396)	0.169	0.075	0.047	-0.003	-0.005	0.084	0.05	-0.001	0.006	0.017	0.027	0.067	-0.01	-0.028	0.013	-0.076	0.038	0.068	-0.049	0.07
USP7 (UniProt Q93009)	0.034	-0.14	-0.007	-0.053	0.144	0.039	0.04	0.019	-0.029	0.002	0.008	-0.311	0.147	0.07	0.046	-0.157	-0.077	0.146	-0.039	-0.175
TRAPPC2L (UniProt Q9UL33)	-0.102	-0.05	0.098	-0.026	-0.029	0.03	0	-0.062	0.088	-0.018	0.009	-0.035	0.054	0.035	0.026	-0.023	0.015	0.001	-0.143	0.119
TMEM161A (UniProt Q9NX61)	-0.021	-0.148	-0.072	-0.167	0.009	-0.033	-0.01	0.051	0.075	-0.106	-0.038	-0.026	-0.006	0.001	-0.032	-0.156	-0.145	0.051	-0.023	-0.251
WDR61 (UniProt Q9GZS3)	-0.121	-0.031	0.008	-0.05	-0.082	0.14	-0.035	0.065	-0.104	0.042	0.043	-0.044	0.071	-0.056	0.059	-0.099	-0.072	-0.017	-0.004	-0.028
TOM1L1 (UniProt O75674)	-0.006	0.06	0.008	-0.142	-0.073	0.061	0.056	-0.051	-0.007	-0.076	-0.001	0.08	0.184	-0.059	0.102	-0.342 (active)	-0.03	0.011	-0.021	-0.016
UHRF1BP1L (UniProt A0JNW5)	-0.027	0.038	0.093	-0.073	-0.08	0.179	0.05	0.034	-0.006	-0.046	0.001	-0.04	0.031	-0.002	0.091	-0.038	-0.025	-0.024	0.046	0.2
USP3 (UniProt Q9Y6I4)	0.131	-0.246	0.009	-0.039	0.085	-0.201	-0.007	-0.014	0.053	0.027	0.065	-0.131	0.043	-0.26	-0.008	-0.246	-0.003	0.155	-0.023	-0.04
UQCR10 (UniProt Q9UDW1)	-0.084	-0.05	-0.02	0.031	-0.005	0.037	-0.028	0.022	-0.038	-0.063	-0.036	0.079	0.071	-0.043	0.089	-0.403 (active)	0.013	0.013	-0.025	0.095
TSG101 (UniProt Q99816)	0	-0.07	0.029	-0.031	-0.049	0.007	0.011	0.016	-0.013	0.025	0.035	-0.094	0.082	-0.054	0.019	-0.024	0.032	0.018	0.009	-0.037
TTC38 (UniProt Q5R3I4)	-0.067	-0.023	0.034	-0.093	0.065	0.081	0.013	-0.003	-0.054	-0.041	-0.055	-0.085	-0.085	-0.073	-0.027	-0.031	0	0.063	0.73 (active)	0.06
TNNC2 (UniProt P02585)	-0.037	0.038	-0.006	0.007	-0.172	0.014	0.008	0.045	-0.027	0.025	-0.004	0.06	0.04	-0.005	0.072	0.078	-1.1 (active)	-0.059	-0.014	0.022
TNFRSF10A (UniProt O00220)	-0.046	0.028	-0.035	0.058	-0.021	0.024	-0.012	-0.002	-0.073	0.304 (active)	-0.008	0.037	0.047	-0.073	0	0.019	-0.024	-0.019	-0.023	-0.075
TNPO3 (UniProt Q9Y5L0)	0.053	-0.094	0.036	-0.074	-0.064	-0.035	-0.012	-0.004	-0.035	0.077	-0.028	-0.151	0.025	-0.124	-0.008	-0.143	0.087	0.046	-0.046	0.008
VPS41 (UniProt P49754)	0.004	-0.085	0.015	-0.068	0.038	-0.032	-0.002	-0.063	0.008	-0.028	0.003	-0.213	-0.009	0.03	0.008	-0.117	0.01	0.046	0.034	-0.138
